# According to PubChem BioAssay (EPA / NIEHS):
# “And” between values parts separate entries of the source, which are not always exact repeats. Identical values can stand only once. Results filed as inconclusive are left out. Some structures have more than one record in an assay (separate samples or runs), and their calls can disagree. The source made the active and inactive calls. Rule for the calls: active = hit-call score of the fitted dose curve at least 0.9, where 1 is the maximum; inconclusive = response in the unintended direction; inactive = score below 0.9.
# Experiments:
# [1] = target: Luciferin 4-monooxygenase (Photinus pyralis) (UniProt P08659); assay: CCTE_Simmons_QuantiLum_inhib_2: CCTE's Firefly Luciferase Inhibition Assay, Simmons Lab (AID 2283767);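 for AC50: potency for inhibitors that lower luciferase luminescence relative to DMSO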
# How it was run: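 First, 5 ng purified luciferase in phosphate buffer with BSA is dispensed per well. Next, test chemicals (5 nM to 87.5 uM final, 0.5% DMSO) are added and incubated 30 min at 37C in darkness. Finally, luciferin reagent is injected and luminescence read kinetically.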
# [2] = ACEA_AR_agonist_AUC_viability: ACEA Biosciences xCELLigence Real-Time Cell Analysis on Androgen Receptor Agonism for Viability (AID 2283775);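 for AC50: viability read 80 hours after compound addition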
# How it was run: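 22Rv1 cells; impedance growth kinetics; 8-pt 1:4 dilutions from 100 uM top final, ≤0.5% DMSO; n = 2; 80 h read; AUC viability, loss-of-signal vs DMSO.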
# [3] = ACEA_AR_antagonist_AUC_viability: ACEA Biosciences xCELLigence Real-Time Cell Analysis on Androgen Receptor Antagonism for Viability (AID 2283776);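 note: 22Rv1 human prostate cancer cells growing on impedance electrode plates; area under impedance growth curve at 80 h after dosing as viability; hits lower the growth signal relative to DMSO meaning cytotoxicity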
# How it was run: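 Impedance read-out (RT-CES): area under growth curve at 80 h post-dose, loss of signal scored vs DMSO baseline. 22Rv1 cells; 8-pt 1:4 series, top 100 uM final, ≤0.5% DMSO; biological duplicate.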
# [4] = ACEA_ER_AUC_viability: ACEA Biosciences xCELLigence Real-Time Cell Analysis on Estrogen Receptor Agonism for Viability (AID 2283782);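 note: hit means loss of impedance signal meaning reduced cell growth or viability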
# How it was run: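 Read-out: real-time electrical impedance (RT-CES) area under curve, loss of signal taken as reduced viability, normalized to DMSO baseline. T-47D cells, charcoal-stripped serum medium, compounds up to 100 uM final, continuous exposure, 80 h.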
# [5] = ArunA_CellTiter_hNP: Viability Assessment in the ArunA Biomedical's Oris Neural Crest (hNC) Cell Migration Assay (AID 2283753)
# How it was run: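 Viability read with CellTiter 96 Aqueous One after 72 h chemical exposure of human hNP1 neuroprogenitors, which were plated on Matrigel in LIF/bFGF medium 16 h beforehand. Endpoint fitted in positive direction relative to DMSO.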
# [6] = ArunA_Migration_hNP: ArunA Biomedical's Oris Neuroprogenitor (hNP) Cell Migration Assay (AID 2283754)
# How it was run: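 Readout is calcein-AM fluorescence (ex494/em517) of cells migrating into the detection zone, relative to DMSO. hNP1 cells (H9-derived) grown on Matrigel behind stoppers 16 h, then stoppers pulled and chemical applied 72 h; cytochalasin D as control.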
# [7] = ArunA_Migration_hNC: ArunA Biomedical's Oris Neural Crest (hNC) Cell Migration Assay (AID 2283755)
# How it was run: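 Calcein-AM fluorescence (ex494 nm/em 517 nm) in the stopper-defined detection zone quantifies migration of hNC cells after 72 h chemical exposure; 60,000 cells/well plated on Matrigel with LIF and bFGF, 16 h pre-incubation. DMSO baseline.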
# [8] = ArunA_NOG_NucleusCount: ArunA Biomedical's Neurite Outgrowth (NOG) Assay for Nucleus Count (AID 2283756)
# How it was run: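 Viable neuron count, from Hoechst nuclei passing size and intensity gates, imaged at 20x on differentiated H9-derived human neurons. Exposure lasted 48 h from seeding; activity was scored relative to DMSO.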
# [9] = ArunA_NOG_NeuriteLength: ArunA Biomedical's Neurite Outgrowth (NOG) Assay for Neurite Length (AID 2283757)
# How it was run: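 Total neurite length per neuron, from traced βIII-tubulin-labelled processes longer than 10 um on viable Hoechst-gated cells, was scored as decrease from DMSO. Cells were hESC (H9)-derived neurons given 48 h chemical exposure immediately after seeding.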
# [10] = ArunA_NOG_NeuritesPerNeuron: ArunA Biomedical's Neurite Outgrowth (NOG) Assay for Neurites Per Neuron (AID 2283758)
# How it was run: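 Differentiated human H9-derived neurons exposed to chemicals for 48 h from seeding, then stained with Hoechst and βIII-tubulin/DyLight 488. Automated imaging counted neurites (processes >10 um) per valid neuron; loss of signal versus DMSO scored.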
# [11] = ArunA_NOG_BranchPointsPerNeurite: ArunA Biomedical's Neurite Outgrowth (NOG) Assay for Branch Points Per Neurite (AID 2283759)
# How it was run: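 Automated image analysis traced neurites (processes >10 um) from valid cell bodies after Hoechst and βIII-tubulin staining. hNN cells from H9 embryonic stem cells, 48 h exposure. Fitted bidirectionally against DMSO.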
# Luciferin 4-monooxygenase (Photinus pyralis), sequence (P08659 whole entry, looked up): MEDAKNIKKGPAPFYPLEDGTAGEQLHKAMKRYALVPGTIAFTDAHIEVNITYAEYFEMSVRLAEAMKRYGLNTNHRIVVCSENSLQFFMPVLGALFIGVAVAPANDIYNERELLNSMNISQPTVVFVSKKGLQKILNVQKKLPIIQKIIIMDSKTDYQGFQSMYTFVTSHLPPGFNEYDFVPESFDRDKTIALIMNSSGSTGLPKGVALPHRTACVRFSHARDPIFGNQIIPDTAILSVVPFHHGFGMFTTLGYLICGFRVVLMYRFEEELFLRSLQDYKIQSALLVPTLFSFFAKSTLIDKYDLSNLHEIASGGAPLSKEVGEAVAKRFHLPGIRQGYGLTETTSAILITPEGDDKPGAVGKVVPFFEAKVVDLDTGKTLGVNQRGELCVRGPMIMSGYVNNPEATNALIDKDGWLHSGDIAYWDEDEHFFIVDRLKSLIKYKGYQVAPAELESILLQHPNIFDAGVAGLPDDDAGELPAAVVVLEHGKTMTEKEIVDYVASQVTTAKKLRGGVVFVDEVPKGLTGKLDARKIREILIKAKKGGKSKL
smiles,measurement,setting,value
CCn1nc(Cc2ccccc2)cc1C1CCN(C[C@H]2C[C@H](N(C)[C@@H](C(=O)O)C(C)C)C[C@@H]2c2cccc(F)c2)CC1,outcome,[1],inactive
same,AC50,[2],36 µM (active)
same,AC50,[3],45 µM (active)
same,AC50,[4],7.91 µM (active)
Cc1ccc(N)cc1O,AC50,[1],17.4 µM (active)
same,AC50,[2],89.7 µM (active)
same,AC50,[3],87.4 µM (active)
same,outcome,[4],inactive
CC(C)=CCCC(C)CCO (configuration not stated),outcome,[1],inactive
same,outcome,[2],inactive
same,outcome,[3],inactive
same,outcome,[4],inactive
CCOc1cccc(-n2cc(C(=O)N3CCN(c4cc(C(=O)O)c5ccccc5c4)CC3)nc2-c2ccc(C)cc2)c1,outcome,[1],inactive
same,AC50,[2],7.41 µM (active)
same,AC50,[3],11.5 µM (active)
same,outcome,[4],inactive
CCCN(C1CCN(C(=O)C2CCNCC2)CC1)[C@@H]1CCc2ccc(OC)cc2C1,outcome,[1],inactive
same,AC50,[2],75 µM (active)
same,AC50,[3],50 µM (active)
Oc1ccc2c(c1)-c1ccccc1C2,outcome,[1],inactive
same,AC50,[2],50 µM (active)
same,AC50,[3],41.8 µM (active)
same,AC50,[4],79.2 µM (active)
CC(C)c1cccc(C(C)C)c1N1C(=O)c2ccc(O)cc2C1=O,AC50,[5],20.7 µM (active)
same,AC50,[6],7.81 µM (active) and 3.04 µM (active)
same,AC50,[7],7.71 µM (active) and 2.24 µM (active)
same,outcome,[8],inactive
same,AC50,[9],13.3 µM (active)
same,outcome,[9],inactive
same,AC50,[10],5 µM (active) and 13.3 µM (active)
same,outcome,[11],inactive
same,AC50,[2],19.4 µM (active)
same,AC50,[3],17.6 µM (active)
same,AC50,[4],80.3 µM (active)
NC(=O)NO,outcome,[1],inactive
same,outcome,[2],inactive
same,outcome,[3],inactive
CC/C(=C\C(=N/O)C(N)=O)C(C)[N+](=O)[O-] (configuration not stated),outcome,[1],inactive
same,outcome,[2],inactive
same,AC50,[3],74.2 µM (active)
CCNc1ccccc1,outcome,[1],inactive
same,outcome,[2],inactive
same,outcome,[3],inactive
same,outcome,[4],inactive
O=c1n(CC2CO2)c(=O)n(CC2CO2)c(=O)n1CC1CO1 (configuration not stated),outcome,[1],inactive
same,AC50,[2],0.571 µM (active)
same,AC50,[3],1.02 µM (active)
same,AC50,[4],35.7 µM (active)
Cn1cnc([N+](=O)[O-])c1Sc1ncnc2nc[nH]c12,outcome,[1],inactive
same,AC50,[2],1.15 µM (active)
same,AC50,[3],1.52 µM (active)
same,AC50,[4],1.42 µM (active)
CC[C@H](C)C(=O)O[C@H]1C[C@@H](C)C=C2C=C[C@H](C)[C@H](CC[C@@H]3C[C@@H](O)CC(=O)O3)[C@H]21,AC50,[1],77.6 µM (active)
same,outcome,[1],inactive
same,outcome,[2],inactive
same,AC50,[3],50 µM (active)
same,AC50,[4],28.2 µM (active)
